Measured values as given in PubChem BioAssay AID1578 (Sanford-Burnham Center for Chemical Genomics, 2009).
In all, about 290,000 compounds went through this assay and about 3,000 (1%) were called active. The list comes from a sample in which actives are over-represented; it also holds similar structures and randomly drawn compounds. Values without a mark were called inactive. No stated cut-off is given here; in the data, active means inhibition mostly above about 36% (no sharp cut-off); inactive means mostly below about 34%.

Experiment: inhibition of NOD1-driven NF-kB reporter – cell-based, luminescence, uHTS, primary screen (AID 1578);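 further: HEK-293T reporter cells stimulated with the NOD1 agonist gamma-tri-DAP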
Details: NOD1-driven NF-kB luciferase reporter cells, at 4 µM, active compounds read high

Q: With `COC(=O)c1cccc(NC(=O)/C=C/c2ccc3c(c2)OCO3)c1` as the molecule, how does the inhibition read?
A: 69%

Q: With `Cc1ccc(Cl)cc1N1CCN(Cc2nnnn2Cc2ccco2)CC1` as the molecule, how does the inhibition read?
A: -5.9%

Q: For `COc1cccc(CC(NC(C)=O)C(=O)NC2CCN(c3c4c(nc5ncnn35)CCC4)CC2)c1OC` (centres undefined), which inhibition is on record?
A: -26.4%

Q: With `Cc1cc(OCC(=O)NCCN2CCOCC2)cc(C)c1Br` as the molecule, how does the inhibition read?
A: -62.5%

Q: Which inhibition does the source give for `CC(C)[C@H](NC(=O)C1CCN(S(=O)(=O)c2ccccc2)CC1)C(=O)NCc1ccccn1` here?
A: -25.4%

Q: Which inhibition does the source give for `CCOc1cc(Cl)c(NC(=O)CC)cc1OCC` here?
A: -18.6%

Q: For `Cc1cc2cc(CCNC(=O)c3cccc([N+](=O)[O-])c3)c(=O)[nH]c2cc1C`, which inhibition is on record?
A: 3.3%

Q: Which inhibition does the source give for `O=C(NC(=O)c1ccccc1)Nc1ccccn1` here?
A: 64.2% (active)

Q: With `COc1ccc2c(C)cc(SCC(=O)Nc3cccnc3Cl)nc2c1` as the molecule, how does the inhibition read?
A: -12.9%

Q: With `COc1ccc(C(=O)NC2CC(C)(C)Cc3c2cnn3-c2ccccc2)cc1OC` (centres undefined) as the molecule, how does the inhibition read?
A: 0.2%

Q: With `Nc1ccc(-c2nc3ccccc3o2)cc1` as the molecule, how does the inhibition read?
A: 5.8%

Q: With `Cc1ccc(C(=O)NC2CC3CCCC(C2)N3Cc2ccccc2)cc1` (centres undefined) as the molecule, how does the inhibition read?
A: 59% (active)

Q: Which inhibition does the source give for `Oc1ccc(Br)cc1-c1cc(-c2ccccc2)n[nH]1` here?
A: -13.2%

Q: Which inhibition does the source give for `COc1ccc(C(=O)C[n+]2ccc(N)c(C)c2C)cc1` here?
A: 59.4% (active)

Q: Which inhibition does the source give for `CCOC(=O)C1=C(C)N(c2ccccc2)C(=O)NC1c1cccc([N+](=O)[O-])c1` (centres undefined) here?
A: -25.4%

Q: Which inhibition does the source give for `Cc1ccc(-c2noc(CCCC(=O)NCC3CCCO3)n2)cc1` (centres undefined) here?
A: 8.8%

Q: With `COc1ccc(C(=O)Nc2nnc(Cc3ccccc3)s2)c(OC)c1` as the molecule, how does the inhibition read?
A: -43.9%

Q: For `Cc1ccc(C)c(CN2CCC(CNC(=O)Nc3cccc(Cl)c3C)CC2)c1`, which inhibition is on record?
A: 2.1%

Q: With `CC1CCCCC1NC(=O)CCCn1c(=S)[nH]c2ccsc2c1=O` (centres undefined) as the molecule, how does the inhibition read?
A: -13.7%

Q: With `CC(C)c1ccc(/C=N/Nc2ccc(C(=O)O)cc2)cc1` as the molecule, how does the inhibition read?
A: 64.4% (active)

Q: With `Cc1ccc(NCc2ccncc2)c(Br)c1` as the molecule, how does the inhibition read?
A: 63.7% (active)

Q: For `N#CC(C#N)=C1C=CC=CN1/C(=C\c1ccco1)C(=O)c1ccccc1`, which inhibition is on record?
A: -25.3%

Q: Which inhibition does the source give for `O=C(NCCCn1ccnc1)/C(=C\c1cccnc1)NC(=O)c1ccco1` here?
A: -5.2%

Q: For `Cc1ccc(S(=O)(=O)CCc2nnc(NC(=O)C3CCCCC3)s2)cc1`, which inhibition is on record?
A: 1.5%

Q: For `Cc1c(C(=O)O)oc2ccc(S(=O)(=O)N3CC(C)CC(C)C3)cc12` (centres undefined), which inhibition is on record?
A: -13%

Q: For `COc1ccc(C(O)c2nc3ccccc3n2C)cc1OC` (centres undefined), which inhibition is on record?
A: 33.1%

Q: With `O=C(Nc1ccc(Cl)cc1)c1sccc1-n1cccc1` as the molecule, how does the inhibition read?
A: -13%

Q: Which inhibition does the source give for `COc1ccc(/C=C2\SC(=O)N(CCNC(=O)Cc3coc4cc(OC)ccc34)C2=O)cc1` here?
A: -10.8%

Q: For `O=C1c2ccccc2C(=O)C1c1ccccn1`, which inhibition is on record?
A: -8.4%

Q: For `O=C(c1ccco1)N1CCN(C(=O)c2cc3c(s2)-c2ccccc2OC3)CC1`, which inhibition is on record?
A: -13%

Q: For `CCOC(=O)c1c(NC(=O)c2cccc(N3C(=O)CCC3=O)c2)sc2c1CCN(CC)C2`, which inhibition is on record?
A: -16.7%

Q: Which inhibition does the source give for `Cc1ccc(N/C(=C\C(=O)c2ccccc2)C(=O)O)cc1` here?
A: -33.5%

Q: Which inhibition does the source give for `Nc1nc(CSCc2ccccc2)nc(N2CCOCC2)n1` here?
A: 2%

Q: Which inhibition does the source give for `CCOC(=O)C1CCN(CC(O)COCc2ccccc2)CC1` (centres undefined) here?
A: 34.7% (active)

Q: Which inhibition does the source give for `COc1ccc2cnn(CCOc3ccccc3)c(=O)c2c1OC` here?
A: -63%

Q: With `CCCCCCc1nc2ccccc2c(=O)n1NC(=O)c1c(O)c2cccc3c2n(c1=O)CCC3` as the molecule, how does the inhibition read?
A: 46.9%

Q: Which inhibition does the source give for `Cc1cc(OCC(=O)NCCc2cccc(F)c2)c2c(C)cc(=O)oc2c1` here?
A: 21.7%

Q: With `CCOC(=O)C1=C(O)c2ccccc2C(=O)/C1=C\c1ccc(CC)cc1` as the molecule, how does the inhibition read?
A: 15.2%

Q: For `Cc1ccc(OCC(=O)NNC(=O)CSc2ncc(C#N)c(N)n2)cc1`, which inhibition is on record?
A: -22.7%

Q: With `N#CC1=C(SCC(=O)NC2CC2)NC(=O)C(C#N)C12CCCCC2` (centres undefined) as the molecule, how does the inhibition read?
A: 15.7%

Q: With `CC1CC(C)(C)Nc2ccc(N=O)cc21` (centres undefined) as the molecule, how does the inhibition read?
A: 41.9% (active)

Q: With `Nc1c(N2CCCC2)c2ccccc2oc1=O` as the molecule, how does the inhibition read?
A: -10.9%

Q: For `COC(=O)C1(CC2CC(c3cccc(Br)c3)=NO2)CCN(C(=O)OC(C)(C)C)CC1` (centres undefined), which inhibition is on record?
A: 43.4% (active)

Q: With `Oc1ccccc1C1Nc2cccc3cccc(c23)N1` as the molecule, how does the inhibition read?
A: 7.9%

Q: Which inhibition does the source give for `O=C(O)C1CCCN1c1ncccc1[N+](=O)[O-]` (centres undefined) here?
A: -20.8%

Q: For `O=C1/C(=C\c2ccc3c(c2)OCO3)CCC/C1=C/c1ccc2c(c1)OCO2`, which inhibition is on record?
A: -48%

Q: Which inhibition does the source give for `O=C(Nc1ccc(N2CCCCCC2)cc1)c1ccccc1Cl` here?
A: -33.9%

Q: Which inhibition does the source give for `CC1=CN2C(=N)/C(=C/c3ccc(Sc4ccc(C)cc4)o3)C(=O)N=C2S1` here?
A: -6.2%

Q: With `c1ccc(CSc2nnc(Cc3ccccn3)o2)cc1` as the molecule, how does the inhibition read?
A: -32.5%

Q: For `Nc1ccc(Oc2ccc(Br)cc2)cc1`, which inhibition is on record?
A: -35.5%

Q: For `COc1ccc(CCn2ccc(O)c(Cc3ccc(Cl)cc3)c2=O)cc1OC`, which inhibition is on record?
A: 3.1%

Q: For `O=C(Nc1ccc(NC(=O)c2ccccc2Cl)cc1)c1cccnc1`, which inhibition is on record?
A: -48.1%

Q: With `O=C(Nc1ccc(NC(=O)c2cccs2)cc1)c1cccs1` as the molecule, how does the inhibition read?
A: -30.2%

Q: For `Cc1nnc(N/N=C/C(C)c2ccccc2)[nH]c1=O` (centres undefined), which inhibition is on record?
A: -10%

Q: For `Cn1c(Cc2ccccc2)nnc1SCC(=O)N1CCN(c2ccccc2)CC1`, which inhibition is on record?
A: -14.3%

Q: With `CCOC(=O)c1cnc2ccc(C)cc2c1Nc1ccc(N2CCOCC2)cc1` as the molecule, how does the inhibition read?
A: -17.2%

Q: With `CCc1nc(C(N)=O)c2[nH]c(=O)n(-c3ccccc3F)c2n1` as the molecule, how does the inhibition read?
A: -17%

Q: With `COc1ccc(-c2cc(C3CCN(c4cc(Cl)nc(N)n4)CC3)[nH]n2)cc1` as the molecule, how does the inhibition read?
A: 25.9%

Q: Which inhibition does the source give for `CCCS(=O)(=O)Nc1cc(C(F)(F)F)ccc1OCCOC` here?
A: -0.9%

Q: For `CCOC(=O)C1CCN(C(=O)Cn2cccc2C(=O)c2ccccc2)CC1`, which inhibition is on record?
A: -13.4%

Q: Which inhibition does the source give for `O=C(NCCc1ccccc1)c1ccc2nccnc2c1` here?
A: 66.7% (active)

Q: Which inhibition does the source give for `CCCn1c(=S)[nH]c2ccccc2c1=O` here?
A: -14.5%

Q: Which inhibition does the source give for `Cc1ccc2c(Cl)c(C(=O)Nc3cc(C)on3)sc2c1` here?
A: -79.3%

Q: For `Nc1c(Br)c(=O)[nH]c(=O)n1-c1ccccc1`, which inhibition is on record?
A: 6.9%

Q: Which inhibition does the source give for `COc1cc(S(=O)(=O)NCc2ccncc2)c(OC)cc1C` here?
A: -15.2%

Q: Which inhibition does the source give for `Cc1ccc2oc(C(=O)N(CCO)Cc3ccccc3)c(C)c2c1` here?
A: -6.1%

Q: With `COc1ccnc(Oc2ccc(F)cc2)c1C(=O)N/C=N/OCc1ccc(F)cc1` as the molecule, how does the inhibition read?
A: -24%

Q: For `Cc1ccc(S(=O)(=O)N2CCCC2)cc1C(=O)NCc1ccccn1`, which inhibition is on record?
A: -26.2%

Q: With `CC1=CC(C)(C)Nc2ccc(OC(=O)c3ccco3)cc21` as the molecule, how does the inhibition read?
A: 98.8% (active)

Q: With `CCN(CC)CCNCC1C(=O)O[C@@H]2C[C@@]3(C)CCC[C@H](C)C3=C[C@H]12` (some centres undefined) as the molecule, how does the inhibition read?
A: -10.7%

Q: For `CCC1(c2ccccc2)NC(=O)N(CC(=O)NCc2ccccc2OC)C1=O` (centres undefined), which inhibition is on record?
A: 0.8%

Q: With `C=C1C(=O)O[C@@H]2[C@H]1[C@@H](OC(=O)/C(C)=C/C)C/C(C)=C\C(=O)/C=C(\C)[C@@H]2O` as the molecule, how does the inhibition read?
A: 54.7% (active)

Q: With `CCc1nc(C)cn1S(=O)(=O)c1ccc(Br)cc1` as the molecule, how does the inhibition read?
A: -17.6%

Q: Which inhibition does the source give for `O=C(N/N=C/c1ccc(N2CCOCC2)cc1)c1ccccn1` here?
A: 0%

Q: Which inhibition does the source give for `CN(C)N(Cc1ccccc1)C(=O)C(O)(c1ccccc1)c1ccccc1` here?
A: 63.1% (active)

Q: With `CCn1nc(C(=O)OCC(=O)c2cc(C)n(Cc3cccs3)c2C)c2ccccc2c1=O` as the molecule, how does the inhibition read?
A: -15%

Q: With `Cc1csc(NC(=O)c2ccc(C(=O)Nc3nc(C)cs3)cc2)n1` as the molecule, how does the inhibition read?
A: 2.7%

Q: For `CC(C)(C)c1ccc(-c2cc(-c3ccccc3O)[nH]n2)cc1`, which inhibition is on record?
A: 25.5%

Q: With `O=C(NC(=S)NCCc1ccccc1)c1ccco1` as the molecule, how does the inhibition read?
A: -69.5%

Q: For `CN1CCN(C(=O)N2CCNC2=O)CC1`, which inhibition is on record?
A: -22%

Q: For `Cc1ccc2c(Cl)cc(Cl)c(OCC(=O)NC(=O)NCc3ccco3)c2n1`, which inhibition is on record?
A: -16.8%

Q: For `COc1ccccc1-n1cc(-c2ccc(Br)cc2)[nH]c1=S`, which inhibition is on record?
A: -0.3%

Q: Which inhibition does the source give for `O=C(Cn1ncc(Cl)c(Cl)c1=O)N1CCN(Cc2ccccc2)CC1` here?
A: 84.9% (active)

Q: Which inhibition does the source give for `CC(C(=O)NCc1ccccc1)N1C(=O)C2CC=C(Cl)CC2C1=O` (centres undefined) here?
A: 13.9%

Q: Which inhibition does the source give for `Cc1nnc(SCC(=O)NC(=O)Nc2ccc3c(c2)OCCO3)s1` here?
A: -25.8%

Q: For `O=C1C2CCCN2C(c2ccc(F)cc2)N1c1cccc(Cl)c1` (centres undefined), which inhibition is on record?
A: -10.3%

Q: Which inhibition does the source give for `CN(C(=O)COc1ccccc1)c1nnc(C23CC4CC(CC(C4)C2)C3)s1` here?
A: 104% (active)

Q: For `CC(C)(C)NC(=S)NCc1cccnc1`, which inhibition is on record?
A: 5.8%

Q: For `COc1ccc(OCc2nnc(SCC(=O)NC3CCCCC3)o2)cc1`, which inhibition is on record?
A: -22.6%

Q: With `COc1ccc(-c2noc(C3CCCN(C(=O)c4cccc(F)c4)C3)n2)cc1` (centres undefined) as the molecule, how does the inhibition read?
A: -12.2%

Q: Which inhibition does the source give for `CCN(CC)S(=O)(=O)c1ccc(N2CCCC2)c(NS(=O)(=O)c2ccccc2)c1` here?
A: 4.1%

Q: For `O=C(N/N=C/c1cccc(F)c1)c1ccc(Cl)cc1`, which inhibition is on record?
A: -50.5%

Q: With `O=C(Nc1ccc(F)cc1F)c1ccc2ncsc2c1` as the molecule, how does the inhibition read?
A: -38%

Q: With `Cc1cccc(C)c1N1CCN(c2nc(N(C)C)oc(=O)c2C#N)CC1` as the molecule, how does the inhibition read?
A: 18.2%

Q: For `CC(C)C[C@H](N)c1nnc(SCc2ccc(Cl)cc2)o1`, which inhibition is on record?
A: 20.5% (active)

Q: Which inhibition does the source give for `CCN(CC)c1ccc(N2C(=O)/C(=C\c3cccs3)SC2=S)cc1` here?
A: -102%

Q: Which inhibition does the source give for `O=[N+]([O-])c1cc([N+](=O)[O-])c(Oc2ccc(Cl)c3cccnc23)cc1NN1CCCCC1` here?
A: 44.7% (active)

Q: With `CN(C(=O)CSc1ccccc1C(=O)O)C1CCCCC1` as the molecule, how does the inhibition read?
A: -26.5%

Q: Which inhibition does the source give for `O=C(NCc1ccccc1)C(=O)Nc1nc(C23CC4CC(CC(C4)C2)C3)cs1` here?
A: 89.4% (active)
